The structures appear in SMILES notation. About 5,800 (36%) of roughly 16,000 compounds were called active. Inconclusive results (about 23%) are left out. The list shows a part of the results. Unmarked numbers belong to inactive results. Calls follow the shape of the dose curve; as a rule, active = well fitted curve in the direction sought with a large enough effect; inconclusive = small, poorly fitted or top-dose-only effect, or effect the other way; inactive = no such curve, though single readings can be large or run the other way.

As a reminder, the AC50 is the concentration giving half of the maximal activity seen.
% is scaled to controls: 0 for no effect and ±100 for the full control effect.

Sequence of Cytochrome P450 2C19 (Homo sapiens) (P33261 whole entry, looked up): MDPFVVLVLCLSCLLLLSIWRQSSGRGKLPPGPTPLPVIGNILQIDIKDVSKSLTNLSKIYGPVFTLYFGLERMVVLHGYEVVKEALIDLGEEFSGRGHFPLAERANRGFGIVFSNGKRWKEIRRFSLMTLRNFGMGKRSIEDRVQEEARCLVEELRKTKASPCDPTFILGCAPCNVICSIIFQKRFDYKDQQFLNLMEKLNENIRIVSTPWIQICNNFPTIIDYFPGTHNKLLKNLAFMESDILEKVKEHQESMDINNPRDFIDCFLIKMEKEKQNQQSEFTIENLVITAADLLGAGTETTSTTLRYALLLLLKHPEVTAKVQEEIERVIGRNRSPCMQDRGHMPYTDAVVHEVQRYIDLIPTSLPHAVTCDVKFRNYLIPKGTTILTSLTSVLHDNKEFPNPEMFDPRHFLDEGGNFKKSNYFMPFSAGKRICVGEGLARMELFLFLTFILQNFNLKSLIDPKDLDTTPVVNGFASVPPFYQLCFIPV

This experiment has as its target Cytochrome P450 2C19 (Homo sapiens) (UniProt P33261). Briefly: Cytochrome panel assay with activity outcomes. Conditions: recombinant CYP, pro-luciferin dealkylation, luminescence, p450-cyp2c19; series mostly up to 57.1 µM; activity, negative = inhibition: at the top concentration.
With `O=C(O)CCC(O)=C1S(=O)(=O)OCCOS1(=O)=O`, the “activity, negative = inhibition” value was 3.76% [at 11.4 µM]. The same measure, in the same setting: the same measure for `O=C(O)CN(CCOCCOCCN(CC(=O)O)CC(=O)O)CC(=O)O`: 9.23%.

With `O=c1c(-c2nnc(SCc3ccc(Cl)cc3Cl)o2)cccn1Cc1ccccc1`, the half-maximal activity concentration (AC50) was 1.26 µM (active).

Consider `Nc1ccccc1SCc1csc(-c2ccc(Cl)cc2)n1`, for which the AC50 was 0.501 µM (active). For `CCNc1ncc2nc(CCc3ccccc3)c(=O)n(CCOC)c2n1`, the AC50 is 10 µM (active).

As to `COc1c(/C=N/Nc2ccc([N+](=O)[O-])cc2[N+](=O)[O-])c(C)nn1-c1ccccc1`, the AC50 result was “inactive”. On the same count and under the same terms, the same measure for `CC(C)OC(=O)c1cc2ccccc2oc1=O`: 15.8 µM (active). For the compound `CCOC(=O)c1cnc(-c2ccccc2)nc1Oc1ccc(Cl)cc1`, the “activity, negative = inhibition” value was 3.77%. Take `Cn1cccc1C(=O)N1CCC[C@@]2(CCN(Cc3ccc(C#N)cc3)C2)C1`: the “activity, negative = inhibition” value was 11.3%. With `COc1ccc2c(Cl)c(-c3nnco3)sc2c1`, the AC50 is 7.94 µM (active).

Consider `N#C[C@H](c1ccccc1)N1CCCN([C@@H](C#N)c2ccccc2)C1c1ccccc1O` (stereo partly drawn), for which the AC50 is 0.251 µM (active). In the case of `C/C(=N\NC(=O)c1cccc(Cl)c1)c1cccc(NC(=O)C(C)C)c1`, the “activity, negative = inhibition” value is 13.8%. Consider `C[C@@H](C(=O)Nc1ccc2ccccc2c1)[C@H]1C[C@]1(C)[C@H](NS(=O)(=O)c1ccc2ccccc2c1)c1ccccc1`, for which the AC50 is 0.251 µM (active).

Consider `CCS(=O)(=O)N1CCC[C@H]2CN3CCc4cc(OC)ccc4[C@@H]3C[C@@H]21`, for which the “activity, negative = inhibition” value is -31.5%. Consider `CCn1c(SCc2ccc(Cl)cc2Cl)nc2nc3c(cc2c1=O)CCCC3`, for which the AC50 is 3.98 µM (active).

Consider `CCn1c(O)c(/C=C2\C=Nc3ccccc32)sc1=Nc1ccc(C)cc1`, for which the AC50 is 2 µM (active).

In the case of `CN1CC[C@@]2(CCCN(C(=O)c3cccc(F)c3)C2)C1`, the “activity, negative = inhibition” value is -21.2%.

`OCCNCCCOc1cccc(Cl)c1Cl`: the concentration at half-maximal activity (AC50) is 3.98 µM (active). Same read-out and setting: the same measure for `CCOC(=O)Cn1c(-c2ccccc2)nc2ccccc2c1=O`: 7.08 µM (active).

For the compound `CCCC(=O)Nc1nc(-c2ccc3c(c2)CCN3S(C)(=O)=O)cs1`, the “activity, negative = inhibition” value was -24.4%. On to `COC(=O)/C=C\c1cc(O)ccc1O`, for which the AC50 is 15.8 µM (active). Turning to `Oc1ccc(Cn2c(-c3ccc(O)cc3)nc3ccccc32)cc1`, the activity, negative = inhibition is 87.1% [at 11.4 µM]. Take `O=[N+]([O-])c1ccc2c(c1)Cc1cc(N=Cc3ccc4c(c3)OCO4)ccc1-2`: the activity, negative = inhibition was -19.5% [at 11.4 µM]. Turning to `CC(C)CN1CCCC2(CCN(C(=O)c3cc(C(F)(F)F)cc(C(F)(F)F)c3)CC2)C1`, the “activity, negative = inhibition” value was -8.77%.

Regarding `O=C(NCc1ccccc1)c1ccc(Cl)cc1[N+](=O)[O-]`, the AC50 is 11.2 µM (active). For the compound `NCCOB(c1ccccc1)c1ccccc1`, the “activity, negative = inhibition” value is -41%. Regarding `CCCCn1c(SCC(N)=O)nc2ccc(N3CCOCC3)cc2c1=O`, the “activity, negative = inhibition” value was -12.8%. With `O=C1c2cccnc2C(=O)N1Cc1ccc(F)cc1`, the AC50 was 8.91 µM (active).

As for `Cc1nc2cncnc2n(Cc2ccccc2)c1=O`, the AC50 was 0.158 µM (active). Turning to `C[C@@]1(CCOCc2ccccc2)NC(=O)NC1=O`, the activity, negative = inhibition was 0.432% [at 11.4 µM].

`CCOC(=O)COc1c(OC)cc(Cl)cc1C1Nc2ccccc2C(=O)N1c1cccc(C)c1` (stereo not drawn): the AC50 was 1.41 µM (active).

With `CCC1OC23CCCCC2C(C#N)(C(=N)O3)C1(C#N)C#N` (stereo not drawn), the AC50 was 17.8 µM (active). On to `O=C(Oc1ccccc1N1C(=O)C2CCCCC2C1=O)c1ccccc1` (stereo not drawn), for which the AC50 is 25.1 µM (active).

As to `COc1ccc(O[C@H]2C=C[C@@H](c3ccccc3)O[C@H]2COC(=O)CC/C(C)=N\O[C@@H](C)CN2CCCCc3nc(C)c(C)cc32)cc1`, the AC50 was 5.01 µM (active). With `COc1cccc(-c2nc(NC3CCNCC3)c3ccccc3n2)c1`, the “activity, negative = inhibition” value was 8.48%. On to `O=C(c1cnccn1)N1CCC2(CC1)CCN(c1ccccn1)CC2`, for which the “activity, negative = inhibition” value is -16.2%. `Cc1ccc2cc(CCNC(=O)c3ccc(Br)o3)c(=O)[nH]c2c1`: the concentration at half-maximal activity (AC50) is 2.24 µM (active). On to `Cc1cnc(CNc2nc(-c3ccccc3C)nc3ccccc23)cn1`, for which the “activity, negative = inhibition” value was -36.4%. For the compound `C#CCCCO/N=C1/C[C@@H](O)[C@@H](O)[C@@H]2[C@@H]3C(=O)N(C4CCCCC4)C(=O)[C@H]3CC[C@H]12`, the activity, negative = inhibition is 4.77% [at 11.4 µM]. Turning to `COc1ccc(NC(=O)N2CCC3(CC2)CCN(C(=O)c2ccco2)CC3)cc1`, the “activity, negative = inhibition” value was -11%.

Consider `Cn1nc(C(F)(F)F)c(/C=N/OCc2c(Cl)cccc2Cl)c1Cl`, for which the AC50 was 0.282 µM (active). `C#CC[N+](CC)(CC)CC#Cc1cccc(Cl)c1`: the “activity, negative = inhibition” value was -10.1%.

For `O=C(Oc1ccccc1)N1CCC2(CC1)CN(c1ncccn1)C2`, the “activity, negative = inhibition” value is -27.7%. As to `COC(=O)Cn1c(CN(Cc2ccccc2)Cc2ccccc2)nc2c1c(=O)[nH]c(=O)n2C`, the AC50 is 28.2 µM (active). Consider `O=C(O)c1cccc(SSc2cccc(C(=O)O)c2)c1`, for which the activity, negative = inhibition is -33.7% [at 11.4 µM]. For `CC(=O)N[C@@H](CC(=O)O)C(=O)O`, the “activity, negative = inhibition” value is 26.4% [at 25.6 µM]. Turning to `CN1CCN(CN2C(=O)C3C4C=CC(C3C2=O)C2C3C(=O)N(CN5CCN(C)CC5)C(=O)C3C42)CC1` (stereo not drawn), the activity, negative = inhibition was 27.4% [at 11.4 µM].

In the case of `COCCOC(=O)C1=C(C)NC(=O)N(C(C)=O)C1c1ccc(Cl)cc1` (stereo not drawn), the AC50 is 3.55 µM (active). With `CCOC(=O)COc1c(OC)cc(Cl)cc1C1Nc2ccccc2C(=O)N1c1ccc(F)cc1` (stereo not drawn), the AC50 is 0.501 µM (active). In the case of `O=C(Nc1nc(-c2ccccc2)cs1)c1ccc(Br)o1`, the AC50 is 14.1 µM (active). On to `CCC/C=C(\CCC)C(NS(=O)(=O)c1cccc2cccnc12)c1ccc(C(=O)OC)cc1` (stereo not drawn), for which the AC50 is 3.16 µM (active).

As for `COCCNc1nc(-c2ccccc2C(F)(F)F)nc2ccccc12`, the AC50 is 20 µM (active).

As for `O=C1c2c(O)cc(O)cc2O[C@@H](c2ccc(O)c(O)c2)[C@H]1O`, the “activity, negative = inhibition” value is -32.5%. Regarding `Cc1nn(-c2ccccc2)c2c1C(c1ccc(O)c(O)c1)N1C(=N2)C(Nc2ccccc2)=Nc2ccccc21` (stereo not drawn), the AC50 is 3.16 µM (active). On to `COc1ccc(N2CCN(CCNC(=O)c3c(C)cc(=O)oc3C)CC2)cc1`, for which the “activity, negative = inhibition” value was -20.5%.

`CO[C@H]1COC(=O)CCC[C@H](C)[C@H](OC)COC(=O)C/C=C\[C@@H]1C`: the activity, negative = inhibition is -23% [at 11.4 µM]. As for `N#CCCn1c(=O)cnc2cnc(N3CCNCC3)nc21`, the “activity, negative = inhibition” value is 33.4%.

With `COc1cccc(-c2cncnc2NCc2ccccc2)c1`, the AC50 was 1.58 µM (active).

Regarding `Cc1ccccc1OCCNC(=S)Nc1ccccc1`, the AC50 is 0.794 µM (active).

Turning to `CCCc1ncc(C[n+]2ccccc2C)c(N)n1`, the activity, negative = inhibition is 0.835% [at 25.6 µM].

As to `CN(C)c1ncc2nc(-c3ccc(F)cc3)c(=O)n(C)c2n1`, the “activity, negative = inhibition” value was -2.46%. For `O=C(O)[C@H]1CCCC[C@@H]1C(=O)Nc1nc2ccccc2[nH]1`, the activity, negative = inhibition is 26.5% [at 11.4 µM]. As to `NC(N)=NC(N)=Nc1ccccc1`, the AC50 was 25.1 µM (active). For `CCOc1cc(/C=C2/SC(=O)N(CC(=O)N3CCc4ccccc4C3)C2=O)ccc1OCC(=O)O`, the “activity, negative = inhibition” value is 2.89%. For `O=c1c(-c2cccs2)nc2cncnc2n1Cc1ccccc1`, the AC50 was 1 µM (active).

With `C[C@@H](C(=O)O)[C@@H]1C[C@@]1(C)[C@@H](NC(=O)OCc1ccccc1)c1ccccc1`, the “activity, negative = inhibition” value was -18.6%. For `CC1(C)C(=O)C(c2ccccc2)=C2CN3C(=O)N(CCc4ccccc4)C(=O)C3(Cc3ccccc3)C=C21` (stereo not drawn), the “activity, negative = inhibition” value was -37.3%. For the compound `COC(=O)[C@H](C)[C@@H]1C[C@@]1(C)[C@@H](NC(=O)OCc1ccccc1)c1ccccc1`, the AC50 is 0.316 µM (active).

As for `O=C(NCCN1CCOCC1)c1ccc2ccccc2c1`, the AC50 is 7.94 µM (active). In the case of `CN(Cc1cc(C(C)(C)C)cc(Br)c1O)Cc1cc(C(C)(C)C)cc(Br)c1O`, the AC50 is 3.16 µM (active).

`Cc1ccccc1NC(=O)c1cnc(Nc2nc3ccccc3s2)nc1C`: the “activity, negative = inhibition” value is -11.9%. Consider `Cc1ccc(S(=O)(=O)Nc2ccc(=O)n(Cc3ccc(Cl)c(Cl)c3)c2)cc1`, for which the half-maximal activity concentration (AC50) was 0.158 µM (active). Same read-out and setting: the same measure for `O=C(C1CCN(S(=O)(=O)c2cccc3nsnc23)CC1)N1CCCc2ccccc21`: 2 µM (active); for `O=C(CSc1nnc(-c2ccccn2)n1Cc1ccco1)Nc1ccc2c(c1)OCO2`: 6.31 µM (active). Consider `COc1ccc(Nc2ncc3nc(-c4cccs4)c(=O)n(Cc4cccc(OC)c4)c3n2)cc1`, for which the “activity, negative = inhibition” value was -33%. On to `CC1=NCC[N@@+]1(CCc1ccccc1)Cc1ccccc1`, for which the “activity, negative = inhibition” value is 32.9% [at 11.4 µM]. Consider `COc1cc(C2C(C#N)=C(N)N(Nc3ccccc3)C3=C2C(=O)CC(C)(C)C3)ccc1OCc1ccccc1` (stereo not drawn), for which the AC50 was 6.31 µM (active). Turning to `O=C(/C=C\NCC(=O)c1ccccc1)c1ccccc1`, the AC50 is 3.98 µM (active). Turning to `Nc1c(OCC(=O)O)ccc2cc(S(=O)(=O)O)ccc12`, the activity, negative = inhibition is -19.3% [at 11.4 µM].

Regarding `CC[N+](CC)(CC)CCOc1ccc(/C=C\c2ccccc2)cc1`, the “activity, negative = inhibition” value was 4.13%. The same measure, in the same setting: next, `CN(C)c1ncc2nc(-c3ccc(F)cc3)c(=O)n(Cc3ccc(F)cc3)c2n1`: 15.8%. On the same count and under the same terms, the same measure for `COC(=O)c1ccc(N2CCN(c3ccccc3)CC2)c(NC(=O)C2CC2)c1`: -20.9%. Regarding `N#Cc1cccc(-c2cncnc2NCc2cccs2)c1`, the AC50 was 7.94 µM (active). In the case of `O=C(NCc1ccco1)c1ccc2c(=O)n(-c3ccccc3)c(=S)[nH]c2c1`, the “activity, negative = inhibition” value was -24.2%. On to `CCOC(=O)c1c(NC(=O)/C=C/c2ccc3c(c2)OCO3)sc(C)c1C`, for which the “activity, negative = inhibition” value is -10.8%. `CCCS(=O)(=O)N1CCN(CC2CC=CCC2)CC1` (stereo not drawn): the AC50 was 3.98 µM (active). Consider `Cn1c(OCc2ccc3c(c2)OCO3)nc2c1c(=O)n(Cc1ccc(Cl)c(Cl)c1)c(=O)n2C`, for which the AC50 was 10 µM (active). For `O=C(N/N=C/c1ccc2cccc(OCc3ccccc3)c2n1)c1ccc(Br)cc1`, the AC50 was 3.55 µM (active). `N#CCCn1c(=O)c(-c2ccc(F)cc2)nc2cnc(N3CCOCC3)nc21`: the “activity, negative = inhibition” value was -26%. The same measure, in the same setting: the same measure for `C=CC[C@@H]1C=C[C@H](O/N=C(\C)CCN2CCCCc3nc(C)c(C)cc32)[C@H](CO)O1`: 21.2% [at 11.4 µM]. `O=C1Oc2ccccc2C2(O)C3CCCCCC3C12` (stereo not drawn): the AC50 is 1.41 µM (active). As for `CC(C)C[C@H](NC(=O)N1CCCCCC1)C(=O)N[C@H](Cc1cn(C)c2ccccc12)C(=O)N[C@H](Cc1ccccn1)C(=O)O`, the “activity, negative = inhibition” value was -10.8%. For the compound `Cc1cnn(-c2cc(N/N=C/c3ccccc3)ncn2)c1`, the “activity, negative = inhibition” value was 21.7%.

Values taken from PubChem BioAssay AID1851 (National Center for Advancing Translational Sciences (NCATS), 2009).
